Inconclusive results are not listed. Where a call stands in place of a potency, no number is given. Activity calls are given as the source filed them. Unless noted, calls follow the shape of the dose curve; as a rule, active = well fitted curve in the direction sought with a large enough effect in the repeat runs; inconclusive = weak or mixed curves; inactive = no such curve, though single readings can be large; an effect the other way counts as inactive or inconclusive.
Experiments:
[1] = qHTS assay to identify aromatase inhibitors - cell viability counter screen (AID 743084); conditions: MCF-7 aro ERE viability, CellTiter-Fluor, 24 h; series mostly up to 70.3 µM;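 also: cells stimulated with testosterone during compound exposure; nearly all actives have a fitted effect of over 55% in size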; also: potency is read from the fitted curve at half-maximal effect
[2] = molecular target: Aryl hydrocarbon receptor (Homo sapiens) (UniProt P35869); assay: qHTS assay to identify small molecule that activate the aryl hydrocarbon receptor (AhR) signaling pathway (AID 743085); conditions: HepG2 AhR-luc (HG2L7.5c1), luciferase, 24 h; series mostly up to 70.3 µM;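 also: HG2L7.5c1 human HepG2 liver cells with stably integrated DRE-driven firefly reporter; nearly all actives have a fitted effect of over 15% in size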
Summary of the method: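 Measured in HG2L7.5c1 cells: CellTiter-Fluor signal (30 min incubation, 37C) for viability, then luciferase luminescence (30 min, room temperature). Compound contact time was 24 h at 37C, following a 5 h pre-incubation.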

[3] = molecular target: Peroxisome proliferator-activated receptor gamma (Homo sapiens) (UniProt P37231); assay: qHTS assay to identify small molecule agonists of the peroxisome proliferator-activated receptor gamma (PPARg) signaling pathway (AID 743094; active = well fitted activation curve with a large enough effect in the signal ratio in the repeat runs, not every such curve was filed as active; the % refers to the signal ratio); conditions: HEK293H PPARg-UAS-bla, beta-lactamase FRET ratio, 17 h; series mostly up to 57 µM
Summary of the method: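 GeneBLAzer PPARg UAS-bla HEK293H cells carrying a stably integrated beta-lactamase reporter were pre-incubated 5 h at 37C, then exposed to compounds in DMSO for 17 h at 37C; LiveBLAzer B/G FRET substrate was added for 1 h at room temperature and fluorescence read.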

[4] = qHTS assay to identify small molecule antagonists of the peroxisome proliferator-activated receptor gamma (PPARg) signaling pathway - cell viability counter screen (AID 743194); conditions: PPARg-bla HEK293H viability, CellTiter-Glo luminescence, 17 h, co-treated with 50 nM rosiglitazone; series mostly up to 62.6 µM; also: potency is read from the fitted curve at half-maximal effect; nearly all actives have a fitted effect of over 55% in size
Summary of the method: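 Cytotoxicity counter screen in PPARg-bla HEK293H cells, same wells as reporter assay. Compounds plus 50 nM rosiglitazone (final) for 17 h at 37 C, then viability read by CellTiter-Glo luminescence.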

[5] = qHTS assay for small molecule agonists of the antioxidant response element (ARE) signaling pathway - cell viability counter screen (AID 743203; calls by dose curve; also: potency is read from the fitted curve at half-maximal effect; nearly all actives have a fitted effect of over 55% in size); conditions: ARE-bla HepG2 viability, CellTiter-Glo luminescence, 16 h; series mostly up to 73.3 µM
Summary of the method: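 CellSensor ARE-bla HepG2 cells, 2,000 per well, rested 5 hrs at 37C/5% CO2, then exposed to compound in DMSO for 16 hrs; viability read as CellTiter-Glo luminescence after 30 min at room temperature, in the reporter wells.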

[6] = qHTS assay to identify small molecule that activate the aryl hydrocarbon receptor (AhR) signaling pathway - cell viability counter screen (AID 743086); conditions: HepG2-AhR-luc viability, CellTiter-Fluor, 24 h; series mostly up to 70.3 µM;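 also: HepG2 liver cells carrying the AhR DRE luciferase reporter; nearly all actives have a fitted effect of over 45% in size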
Summary of the method: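 HepG2-AhR-luc (HG2L7.5c1) cells, 4000/well, treated 24 h at 37 C with compound; viability measured as CellTiter-Fluor fluorescence after 30 min in the same wells as the luciferase read.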

[7] = qHTS assay for small molecule activators of the heat shock response signaling pathway - cell viability counter screen (AID 743209); conditions: HSE-bla HeLa viability, CellTiter-Glo luminescence, 5 h; series mostly up to 62.6 µM; also: nearly all actives have a fitted effect of over 50% in size; also: potency is read from the fitted curve at half-maximal effect
Summary of the method: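 CellSensor HSE-bla HeLa cells, plated overnight at 37 C/5% CO2, were exposed to compounds in DMSO for 5 h at 37 C. Viability was then read in the same wells by CellTiter-Glo luminescence after 30 min at room temperature.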

Chain of Peroxisome proliferator-activated receptor gamma (Homo sapiens) (P37231 whole entry, looked up): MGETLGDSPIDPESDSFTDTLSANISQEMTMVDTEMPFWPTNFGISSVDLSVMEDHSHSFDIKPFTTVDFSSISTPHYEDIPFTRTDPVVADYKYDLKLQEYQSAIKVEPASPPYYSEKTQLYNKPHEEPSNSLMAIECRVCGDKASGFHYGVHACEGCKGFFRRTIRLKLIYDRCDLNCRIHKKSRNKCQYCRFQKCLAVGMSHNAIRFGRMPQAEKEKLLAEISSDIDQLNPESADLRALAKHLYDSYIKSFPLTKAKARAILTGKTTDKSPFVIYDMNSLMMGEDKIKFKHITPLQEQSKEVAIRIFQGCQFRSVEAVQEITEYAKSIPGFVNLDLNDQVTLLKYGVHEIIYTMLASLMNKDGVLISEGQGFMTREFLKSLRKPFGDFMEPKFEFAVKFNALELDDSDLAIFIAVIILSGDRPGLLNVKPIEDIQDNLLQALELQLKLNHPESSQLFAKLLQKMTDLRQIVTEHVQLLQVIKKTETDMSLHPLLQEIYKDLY
Chain of Aryl hydrocarbon receptor (Homo sapiens) (P35869 whole entry, looked up): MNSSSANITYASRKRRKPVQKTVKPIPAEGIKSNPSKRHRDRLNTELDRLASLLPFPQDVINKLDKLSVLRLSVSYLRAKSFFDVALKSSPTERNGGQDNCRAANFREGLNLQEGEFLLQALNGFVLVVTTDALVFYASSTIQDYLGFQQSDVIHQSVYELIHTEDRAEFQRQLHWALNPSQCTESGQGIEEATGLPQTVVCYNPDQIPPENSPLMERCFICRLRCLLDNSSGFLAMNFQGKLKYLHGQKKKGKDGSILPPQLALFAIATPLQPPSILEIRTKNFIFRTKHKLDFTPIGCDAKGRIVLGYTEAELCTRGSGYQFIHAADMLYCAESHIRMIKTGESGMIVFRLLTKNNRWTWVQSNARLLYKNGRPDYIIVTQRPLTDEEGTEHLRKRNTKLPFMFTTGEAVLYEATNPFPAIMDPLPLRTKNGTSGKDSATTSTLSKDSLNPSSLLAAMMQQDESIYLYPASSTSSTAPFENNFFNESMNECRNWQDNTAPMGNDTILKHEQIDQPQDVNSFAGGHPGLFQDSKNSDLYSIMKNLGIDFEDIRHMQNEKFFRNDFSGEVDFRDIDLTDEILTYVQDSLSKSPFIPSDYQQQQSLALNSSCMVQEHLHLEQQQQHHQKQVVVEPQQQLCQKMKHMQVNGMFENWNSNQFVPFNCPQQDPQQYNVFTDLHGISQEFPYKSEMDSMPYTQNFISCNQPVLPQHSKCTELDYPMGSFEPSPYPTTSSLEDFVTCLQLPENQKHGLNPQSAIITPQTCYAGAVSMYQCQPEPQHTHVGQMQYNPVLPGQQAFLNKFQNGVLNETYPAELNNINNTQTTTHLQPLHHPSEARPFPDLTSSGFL

## NCc1cccc(C2CCN(C(=O)c3ccc(C#Cc4ccccc4F)o3)CC2)c1
[1]
  Potency: 61.1 µM (active)
[2]
  Potency: inactive
[3]
  Potency: inactive
[4]
  Potency: 19.5 µM (active)
[5]
  Potency: 48.6 µM (active)

## NC(N)=NCCCCN=C(N)N
[1]
  Potency: inactive
[6]
  Potency: inactive
[3]
  Potency: inactive

## C[C@H](Cc1ccc(O)c(O)c1)[C@@H](C)Cc1ccc(O)c(O)c1
[1]
  Potency: inactive
[6]
  Potency: inactive
[3]
  Potency: inactive

## CCC(O)c1ccccc1 (centres undefined)
[1]
  Potency: inactive
[6]
  Potency: inactive

## C[C@@H]1C[C@H]2[C@@H]3C[C@H](F)C4=CC(=O)C=C[C@]4(C)[C@@]3(Cl)[C@@H](O)C[C@]2(C)[C@H]1C(=O)COC(=O)C(C)(C)C
[1]
  Potency: inactive
[6]
  Potency: inactive
[3]
  Potency: inactive

## CCCCCCCCCCCCCCCCCCNC(=O)OC1CCN(C(=O)OC[C@H](COC(=O)N(Cc2cccc[n+]2CC)C(=O)c2ccccc2OC)OC)CC1
[1]
  Potency: 29.8 µM (active)
[2]
  Potency: inactive
[5]
  Potency: 26.6 µM (active)
[7]
  Potency: 23.7 µM (active)

## COC(=O)C(CN)c1c[nH]c2ccc(OC)cc12 (centres undefined)
[1]
  Potency: inactive
[3]
  Potency: inactive

## NC(=O)[C@@H]1C[C@]2(NC(=O)NC2=O)c2cc(F)ccc2O1
[1]
  Potency: inactive
[6]
  Potency: inactive
[3]
  Potency: inactive

## C1CCc2nnnn2CC1
[1]
  Potency: inactive
[6]
  Potency: inactive
[3]
  Potency: inactive

## C=CCc1cc(S(=O)(=O)c2ccc(O)c(CC=C)c2)ccc1O
[1]
  Potency: inactive
[3]
  Potency: inactive
[7]
  Potency: inactive

## Cc1cc(C(=O)NCCc2ccc(S(=O)(=O)NC(=O)NN3CCCCCC3)cc2)no1
[1]
  Potency: inactive
[6]
  Potency: inactive
[3]
  Potency: inactive

## O=C(O)[C@H]1CN(C/C=C/P(=O)(O)O)CCN1
[1]
  Potency: inactive
[6]
  Potency: inactive

## CN(Cc1ccccc1)Cc1ccccc1
[1]
  Potency: inactive
[6]
  Potency: inactive
[3]
  Potency: inactive

Source: PubChem BioAssay (Tox21)
